Data reported in PubChem BioAssay (NCATS).
Results filed as inconclusive are left out. Calls of active or inactive are those of the source. Calls follow the shape of the full dose curve.

How the values were obtained:
[1] = Primary qHTS for inhibitors of SARS-S pseudo-typed particle cell entry (AID 1479145); also: nearly all actives have a fitted effect of over 45% in size; as to activity change, negative = inhibition: series mostly up to about 57 µM
[2] = Primary qHTS for Huh7 cytotoxicity: counterscreen for inhibitors of MERS-S pseudotyped particle cell entry (AID 1479147)
[3] = Primary qHTS for inhibitors of MERS-S pseudo-typed particle cell entry (AID 1479149); also: nearly all actives have a fitted effect of over 60% in size; as to activity change, negative = inhibition: series mostly up to about 57 µM
[4] = Primary qHTS for Vero E6 cytotoxicity: counterscreen for inhibitors of SARS-S pseudo-typed particle cell entry (AID 1479150)
% is scaled to controls: 0 for no effect and ±100 for the full control effect.

NCCCCCC(=O)O
inactive: Potency [1] | Potency [2] | Potency [3] | Potency [4]

O=C(O)c1cc(=O)[nH]c(=O)[nH]1
inactive: Potency [1] | Potency [2] | Potency [3] | Potency [4]

C[N+](C)(C)CCOC(N)=O
inactive: Potency [1] | Potency [2] | Potency [3] | Potency [4]

Clc1cccc(C(c2ccc3nc[nH]c3c2)n2ccnc2)c1 (stereo not given)
inactive: Potency [1] | Potency [2] | Potency [3] | Potency [4]

CCN1CCCC1CNC(=O)c1cc(S(=O)(=O)CC)c(N)cc1OC (stereo not given)
inactive: Potency [1] | Potency [2] | Potency [3] | Potency [4]

CN1[C@@H]2CC(OC(=O)[C@H](CO)c3ccccc3)C[C@H]1[C@@H]1O[C@@H]12 (stereo not given in full)
inactive: Potency [1] | Potency [2] | Potency [3] | Potency [4]

CC(=O)N(c1onc(C)c1C)S(=O)(=O)c1ccc(N)cc1
inactive: Potency [1] | Potency [2] | Potency [3] | Potency [4]

COc1ccc2cc1Oc1cc3c(cc1OC)CC[N+](C)(C)[C@H]3Cc1ccc(cc1)Oc1c(OC)c(OC)cc3c1[C@@H](C2)[N+](C)(C)CC3
inactive: Potency [1] | Potency [2] | Potency [3] | Potency [4]

C[C@@H](O)[C@H]1C(=O)N2C(C(=O)O)=C(SCCN=CN)C[C@H]12
inactive: Potency [1] | Potency [2] | Potency [3] | Potency [4]

c1ccc2c(CC3=NCCN3)cccc2c1
inactive: Potency [1] | Potency [2] | Potency [3] | Potency [4]

NS(=O)(=O)c1cc2c(cc1Cl)NC(CC1CCCC1)NS2(=O)=O (stereo not given)
inactive: Potency [1] | Potency [2] | Potency [3] | Potency [4]

COc1ccc(C2C(=O)c3ccccc3C2=O)cc1
inactive: Potency [1] | Potency [2] | Potency [3] | Potency [4]

Nc1ncnc2c1ncn2[C@@H]1O[C@H](CO)[C@@H](O)[C@H]1O
inactive: Potency [1] | Potency [2] | Potency [3] | Potency [4]

CC(=O)c1ccc(S(=O)(=O)NC(=O)NC2CCCCC2)cc1
inactive: Potency [1] | Potency [2] | Potency [3] | Potency [4]

COC(=O)C1=C(C)NC(C)=C(C(=O)OCCc2ccc(N3CCN(C(c4ccccc4)c4ccccc4)CC3)cc2)C1c1cccc([N+](=O)[O-])c1 (stereo not given)
inactive: Potency [1] | Potency [2] | Potency [3] | Potency [4]

Cc1cc2c(cc1CC(=O)c1sccc1S(=O)(=O)Nc1onc(C)c1Cl)OCO2
inactive: Potency [1] | Potency [2] | Potency [3] | Potency [4]

CC[N+](C)(CC)CCOC(=O)C1c2ccccc2Oc2ccccc21
inactive: Potency [1] | Potency [2] | Potency [3] | Potency [4]

C/C(=C(\CCO)SS/C(CCO)=C(\C)N(C=O)Cc1cnc(C)nc1N)N(C=O)Cc1cnc(C)nc1N
inactive: Potency [1] | Potency [2] | Potency [3] | Potency [4]

O=C(O)Cc1cccc(-c2cc(CCCCCCc3ccc(O[C@H]4O[C@H](CO)[C@@H](O)[C@H](O)[C@@H]4O)c(-c4cccc(CC(=O)O)c4)c3)ccc2O[C@H]2O[C@H](CO)[C@@H](O)[C@H](O)[C@@H]2O)c1
inactive: activity change, negative = inhibition [1] -22.9% [at 0.573 µM] | outcome [2] inactive [at 0.573 µM] | outcome [3] inactive [at 0.573 µM] | outcome [4] inactive [at 0.573 µM]

CN1C(C(=O)Nc2ccccn2)=C(O)c2ccccc2S1(=O)=O
inactive: Potency [1] | Potency [2] | Potency [3] | Potency [4]

COc1cc2c3cc1Oc1cc(ccc1O)C[C@@H]1c4c(cc(OC)c(O)c4Oc4ccc(cc4)C[C@@H]3N(C)CC2)CC[N+]1(C)C
inactive: Potency [1] | Potency [2] | Potency [3] | Potency [4]

C[C@H]1C[C@@H]2[C@H]([C@@H](O)C[C@@]3(C)[C@H]2CC[C@]3(O)C(=O)CO)[C@@]2(C)C=CC(=O)C=C12
inactive: Potency [1] | Potency [2] | Potency [3] | Potency [4]

C[C@@H](CN1CC(=O)NC(=O)C1)N1CC(=O)NC(=O)C1
inactive: Potency [1] | Potency [2] | Potency [3] | Potency [4]

CC(C)(C)NCC(O)COc1cccc2c1C[C@H](O)[C@H](O)C2 (stereo not given in full)
inactive: Potency [1] | Potency [2] | Potency [3] | Potency [4]

Cc1onc(-c2ccccc2)c1-c1ccc(S(N)(=O)=O)cc1
inactive: Potency [1] | Potency [2] | Potency [3] | Potency [4]

CC(C)COC(=O)c1ccc(N)cc1
inactive: Potency [1] | Potency [2] | Potency [3] | Potency [4]

CCN(CC)C(=O)/C(C#N)=C/c1cc(O)c(O)c([N+](=O)[O-])c1
inactive: Potency [1] | Potency [2] | Potency [3] | Potency [4]

CCN(CC)CCNC(=O)c1ccc(N)cc1
inactive: Potency [1] | Potency [2] | Potency [3] | Potency [4]

CC(C)=CCC1C(=O)N(c2ccccc2)N(c2ccccc2)C1=O
inactive: Potency [1] | Potency [2] | Potency [3] | Potency [4]

CC(C)(Oc1ccc(Cl)cc1)C(=O)OCCCOC(=O)C(C)(C)Oc1ccc(Cl)cc1
inactive: Potency [1] | Potency [2] | Potency [3] | Potency [4]
